Test results as given in the supplement of paper PMC6089552.
The whole screen tested about 3,200 compounds, of which about 300 (9.4%) showed activity. The list comes from a sample in which actives are over-represented; it also holds similar structures and randomly drawn compounds.

Tested on: A673/TR/shEF
Experiment: cell viability (LOESS-normalised, relative to median of negative controls) (log2 ratio); higher = more viable cells (less compound effect), active = hit call of the paper (over 3 MAD below the median)
Conditions: treatment time: 72 h
Procedure, shortened: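 For three days, A673/TR/shEF Ewing sarcoma cells in 384-well plates (1,500 per well) were treated with library compounds at two or more concentrations or with DMSO controls, after doxycycline had been added or withheld 24 h beforehand to induce EWS-FLI1 shRNA knockdown. Viability was read by CellTiter-Glo luminescence on an Envision reader. The data were LOESS-corrected per plate, divided by the median of negative controls and log2-transformed.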

[1] = 0.103 µM, library screen: screen3, EWS-FLI1 expression: high (no doxycycline)
[2] = 0.103 µM, library screen: screen3, EWS-FLI1 expression: low (doxycycline-induced shRNA knockdown)
[3] = 0.308 µM, library screen: screen3, EWS-FLI1 expression: high (no doxycycline)
[4] = 0.308 µM, library screen: screen3, EWS-FLI1 expression: low (doxycycline-induced shRNA knockdown)
[5] = 0.926 µM, library screen: screen3, EWS-FLI1 expression: high (no doxycycline)
[6] = 0.926 µM, library screen: screen3, EWS-FLI1 expression: low (doxycycline-induced shRNA knockdown)
[7] = 2.8 µM, library screen: screen3, EWS-FLI1 expression: high (no doxycycline)
[8] = 2.8 µM, library screen: screen3, EWS-FLI1 expression: low (doxycycline-induced shRNA knockdown)
[9] = 8.3 µM, library screen: screen3, EWS-FLI1 expression: high (no doxycycline)
[10] = 8.3 µM, library screen: screen3, EWS-FLI1 expression: low (doxycycline-induced shRNA knockdown)
[11] = 25 µM, library screen: screen3, EWS-FLI1 expression: high (no doxycycline)
[12] = 25 µM, library screen: screen3, EWS-FLI1 expression: low (doxycycline-induced shRNA knockdown)
[13] = 0.25 µM, library screen: screen1, EWS-FLI1 expression: high (no doxycycline)
[14] = 0.25 µM, library screen: screen1, EWS-FLI1 expression: low (doxycycline-induced shRNA knockdown)
[15] = 2.5 µM, library screen: screen1, EWS-FLI1 expression: high (no doxycycline)
[16] = 2.5 µM, library screen: screen1, EWS-FLI1 expression: low (doxycycline-induced shRNA knockdown)
[17] = 0.25 µM, library screen: screen2, EWS-FLI1 expression: high (no doxycycline)
[18] = 0.25 µM, library screen: screen2, EWS-FLI1 expression: low (doxycycline-induced shRNA knockdown)
[19] = 2.5 µM, library screen: screen2, EWS-FLI1 expression: high (no doxycycline)
[20] = 2.5 µM, library screen: screen2, EWS-FLI1 expression: low (doxycycline-induced shRNA knockdown)
[21] = 0.025 µM, library screen: screen1, EWS-FLI1 expression: high (no doxycycline)
[22] = 0.025 µM, library screen: screen1, EWS-FLI1 expression: low (doxycycline-induced shRNA knockdown)
[23] = 25 µM, library screen: screen1, EWS-FLI1 expression: high (no doxycycline)
[24] = 25 µM, library screen: screen1, EWS-FLI1 expression: low (doxycycline-induced shRNA knockdown)

Measured: cell viability (log2)

COc1ccc(-c2nc3ccc(C4=NNC(=O)CC4C)cc3[nH]2)cc1 (stereo not drawn)
inactive: [1] -0.0122 | [2] 0.0487 | [3] -0.0245 | [4] -0.0302 | [5] -0.00296 | [6] -0.0241 | [7] 0.0147 | [8] -0.00868 | [9] -0.0247 | [10] 0.0168 | [11] -0.172 | [12] -0.00571

O=C(C=Cc1ccccc1)c1ccccc1O
inactive: [13] 0.0713 | [14] 0.0789 | [15] 0.0334 | [16] 0.11

O=C(/C=C/c1ccccc1)c1c(O)cc(O)cc1O
inactive: [13] 0.0431 | [14] 0.0419 | [15] 0.0216 | [16] -0.0857

O=C(/C=C/c1cccc(S(=O)(=O)Nc2ccccc2)c1)NO
inactive: [1] 0.0161 | [2] 0.0578 | [3] 0.00773 | [4] 0.0247 | [5] -0.074 | [6] -0.000337
active: [7] -0.399 | [8] -0.113 | [9] -1.47 | [10] -0.52 | [11] -4.33 | [12] -2.11

O=S(=O)(c1ccc(Br)c2ccccc12)n1ccnc1
inactive: [13] 0.091 | [14] 0.0921 | [15] 0.103 | [16] 0.117

Cc1ccc(NC(=O)c2ccc(OC3CSC3)cc2)cc1
inactive: [13] -0.0477 | [14] -0.0107 | [15] 0.0585 | [16] 0.076

CCOc1cc(C(=O)Nc2ccc([N+](=O)[O-])cc2)cc(OCC)c1OCC
inactive: [13] 0.054 | [14] 0.0461 | [15] 0.0696 | [16] -0.156

COCc1cc(C)nc(SCC(=O)NC(C)(C)C)c1C#N
inactive: [13] 0.122 | [14] 0.0633 | [15] 0.0645 | [16] -0.0386

O=C1N(c2ccccc2)c2ccccc2C1(Cc1ccncc1)Cc1ccncc1
active: [19] -0.0773
inactive: [17] 0.0704 | [18] 0.0498 | [20] 0.0762

NC(=O)NCC(N)C(=O)O (stereo not drawn)
inactive: [13] -0.0311 | [14] 0.00393 | [15] 0.0385 | [16] 0.0656

O=C(O)/C=C(/CC(=O)O)C(=O)O
inactive: [13] 0.0822 | [14] 0.00778 | [15] 0.03 | [16] 0.0214

O=C1C=C(O)c2ccccc2C1=O
inactive: [13] 0.0525 | [14] -0.00535 | [15] 0.0828 | [16] 0.181

CCCCCCCCCCCCCCCC(=O)O[C@H](CC(=O)[O-])C[N+](C)(C)C
inactive: [21] 0.0342 | [22] 0.0241 | [13] 0.194 | [14] 0.0339 | [15] 0.0599 | [16] -0.023
active: [23] -0.454 | [24] -0.672

CCCCCCCCCCCCCCCCCC(=O)OC(CC(=O)O)C[N+](C)(C)C (stereo not drawn)
inactive: [13] 0.12 | [14] -0.0279 | [17] 0.206 | [18] 0.0207 | [15] 0.187 | [16] 0.0146 | [19] 0.154 | [20] 0.133

CCCCCCCCCCCCCCCC(=O)OC(CC(=O)[O-])C[N+](C)(C)C (stereo not drawn)
inactive: [17] 0.153 | [18] 0.133 | [19] 0.18 | [20] 0.0929

NC(=Nc1nc2ccccc2o1)NC(=O)c1sc2ccccc2c1Cl
inactive: [13] 0.078 | [14] 0.000721 | [15] 0.0829 | [16] -0.0453

O=C1c2ccccc2-c2n[nH]c3cccc1c23
inactive: [21] 0.132 | [22] 0.0656 | [13] 0.181 | [14] -0.0312 | [15] -0.0168 | [16] 0.228 | [24] 0.104
active: [23] -0.11

COC1=C(OC)C(=O)c2ccccc2C1=O
inactive: [17] 0.153 | [18] 0.0608 | [19] 0.12 | [20] 0.0758

CCC(C)CCCCC(=O)NC(CCNCS(=O)(=O)O)C(=O)NC(C(=O)NC(CCNCS(=O)(=O)O)C(=O)NC1CCNC(=O)C(C(C)O)NC(=O)C(CCNCS(=O)(=O)O)NC(=O)C(CCNCS(=O)(=O)O)NC(=O)C(CC(C)C)NC(=O)C(CC(C)C)NC(=O)C(CCNCS(=O)(=O)O)NC1=O)C(C)O (stereo not drawn)
inactive: [13] 0.117 | [14] 0.0486 | [15] 0.103 | [16] -0.0146

CC(C)(O)CC[C@@H](O)[C@@](C)(O)[C@H]1CC[C@@]2(O)C3=CC(=O)[C@@H]4C[C@@H](O)[C@@H](O)C[C@]4(C)[C@H]3CC[C@]12C
inactive: [13] 0.0407 | [14] 0.101 | [15] 0.0783 | [16] 0.0234

C=C1C(CCl)(CCl)C2(Cl)C(Cl)C(Cl)C1(Cl)C2(Cl)Cl (stereo not drawn)
inactive: [13] 0.0656 | [14] 0.021 | [15] 0.0692 | [16] 0.132

COC(=O)[C@@H]1OC(=O)C2OC23[C@@]1(C)CCC1[C@@]2(C)CCC(=O)C(C)(C)C2C[C@@H](OC(C)=O)[C@]13C (stereo partly drawn)
inactive: [13] 0.0302 | [14] 0.00682 | [15] 0.123 | [16] 0.0574

O=C(/C=C/c1ccc(O)cc1O)c1ccccc1
inactive: [13] 0.0477 | [14] 0.0515 | [15] 0.136 | [16] 0.0296

COc1cc(/C=C/C(=O)O)ccc1O
inactive: [13] 0.0581 | [14] -0.0401 | [15] 0.12 | [16] -0.00647

COC(=O)/C=C/c1cc(O)ccc1O
inactive: [21] 0.177 | [22] 0.0349 | [13] 0.18 | [14] 0.0134 | [17] 0.108 | [18] 0.184 | [16] -0.137 | [19] 0.0473 | [20] 0.11
active: [15] -0.379 | [23] -0.809 | [24] -0.511

CC(=O)O[C@@H]1CC[C@@]2(C)[C@H](CC[C@@H]3[C@@H]2C[C@H](OC(C)=O)[C@]2(C)[C@@H](C(C)=O)CC[C@@H]32)C1
inactive: [13] 0.135 | [14] 0.117 | [15] 0.0696 | [16] 0.102

CC(C1OC(C)(C)C(O)C1O)[C@@H]1CC[C@]2(C)C3=CCC4C(C)(C)C(=O)CC[C@]4(C)C3CC[C@@]12C (stereo partly drawn)
inactive: [13] 0.062 | [14] 0.126 | [15] 0.148 | [16] 0.137

Brc1ccc([C@H]2CN3CCSC3=N2)cc1
inactive: [21] 0.216 | [22] 0.000942 | [13] 0.234 | [14] 0.105 | [17] -0.0213 | [18] 0.123 | [16] -0.0691 | [19] 0.117 | [20] 0.109
active: [15] -0.357 | [23] -0.468 | [24] -0.309

c1ccc([C@H]2CN3CCSC3=N2)cc1
inactive: [21] 0.0743 | [22] 0.0216 | [1] 0.103 | [2] 0.000516 | [13] 0.0991 | [14] 0.0737 | [17] 0.069 | [18] 0.0838 | [3] 0.127 | [4] 0.0938 | [5] 0.0997 | [6] 0.0447 | [16] 0.0839 | [19] 0.126 | [20] 0.0627 | [7] 0.136 | [8] 0.0913 | [9] 0.12 | [10] 0.085 | [24] -0.0899 | [11] 0.0427 | [12] 0.11
active: [15] -0.0948 | [23] -0.295

c1ccc(C2CN3CCSC3=N2)cc1 (stereo not drawn)
active: [15] -0.215 | [23] -0.261
inactive: [21] 0.0711 | [22] 0.0575 | [13] 0.0459 | [14] 0.00911 | [17] 0.102 | [18] 0.0185 | [16] 0.107 | [19] 0.166 | [20] 0.00181 | [24] 0.0697

CC(=O)O[C@@H]1C=C[C@@]2(C)C(C[C@@H](OC(C)=O)[C@@]3(C)C4=CC(=O)O[C@@H](c5ccoc5)[C@]4(C)CCC23)C1(C)C (stereo partly drawn)
inactive: [13] 0.0555 | [14] 0.12 | [15] 0.1 | [16] 0.125

CC(=O)O[C@@H]1CC[C@@]2(C)C(=CC=C3[C@@H]4CC[C@H]([C@H](C)/C=C/[C@H](C)C(C)C)[C@@]4(C)CC[C@@H]32)C1
inactive: [13] 0.0486 | [14] 0.129 | [15] 0.176 | [16] 0.156

[Cl][Pt+2][Cl].[NH2-].[NH2-]
inactive: 0.025 µM, library screen: screen2, EWS-FLI1 expression: high (no doxycycline) 0.0701 | 0.025 µM, library screen: screen2, EWS-FLI1 expression: low (doxycycline-induced shRNA knockdown) 0.092 | [1] 0.0436 | [2] 0.101 | [13] 0.0699 | [14] 0.0806 | [17] 0.126 | [18] 0.0568 | [3] 0.119 | [4] 0.0647 | [5] 0.132 | [6] 0.00232 | [15] 0.0557 | [16] 0.0761 | [19] 0.062 | [20] 0.0651 | [7] 0.0695 | [8] 0.05 | [9] 0.0685 | [10] 0.0664 | 25 µM, library screen: screen2, EWS-FLI1 expression: high (no doxycycline) 0.079 | 25 µM, library screen: screen2, EWS-FLI1 expression: low (doxycycline-induced shRNA knockdown) 0.0718 | [11] 0.135 | [12] 0.0626

CC(C)CCC[C@@H](C)[C@H]1CC[C@H]2[C@@H]3CC[C@H]4C[C@@H](O)CC[C@]4(C)[C@H]3CC[C@]12C
inactive: [13] 0.0663 | [14] 0.113 | [15] 0.0848 | [16] 0.113
